Unmarked numbers belong to inactive results.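 The calls were made as follows: active = curve rank above 3; inactive = curve rank 0.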

For the test, the system named is KeratinoSens (HaCaT ARE-luciferase) cells. The test can be described thus: Nrf2/ARE luciferase activation call in qHTS KeratinoSens assay (1 = active, 0 = inactive). In general terms: qHTS replaces the single test concentration by a dilution series.
Regarding `CCn1cc[n+](C)c1C.O=S(=O)([O-])C(F)(F)F`, the “Nrf2/ARE luciferase activation call” value was “not active ARE inducer (skin sensitizer alert)”.

Take `CCCC[n+]1ccc(C)cc1.O=S(=O)([O-])C(F)(F)F`: the “Nrf2/ARE luciferase activation call” value was “not active ARE inducer (skin sensitizer alert)”. With `Cc1ccccc1C(OCCN(C)C)c1ccccc1.O=C(O)CC(O)(CC(=O)O)C(=O)O` (configuration not stated) the entry was “not active ARE inducer (skin sensitizer alert)”; with `CN1Cc2c(N)cccc2C(c2ccccc2)C1.O=C(O)/C=C\C(=O)O` (configuration not stated), “not active ARE inducer (skin sensitizer alert)”; with `CN(C)CCN(Cc1ccccc1)c1ccccn1.O=C(O)CC(O)(CC(=O)O)C(=O)O`, “not active ARE inducer (skin sensitizer alert)”. As for `CC(C)NCC(O)COc1ccc(COCCOC(C)C)cc1.CC(C)NCC(O)COc1ccc(COCCOC(C)C)cc1.O=C(O)/C=C/C(=O)O` (configuration not stated), the “Nrf2/ARE luciferase activation call” value is “not active ARE inducer (skin sensitizer alert)”.

`C[C@H](N)[C@H](O)c1cccc(O)c1.O=C(O)[C@@H](O)[C@@H](O)C(=O)O`: the “Nrf2/ARE luciferase activation call” value was “not active ARE inducer (skin sensitizer alert)”.

The values are drawn from the supplement of paper PMC10933113.
